This note sets out measurements from PubChem BioAssay.

The nature of test [1]: antimalarial activity against Dd2 strain (AID 2302;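 active = growth inhibition above 50% at the single 2 µM test dose, taken to imply half-maximal potency below 2 µM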;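 note: 0% = DMSO untreated growth and 100% = chloroquine plus artemisinin killed control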). The settings on record: P. falciparum Dd2 in RBCs, LDH growth readout, 72 h; at 2 µM; active compounds read high.
A short description of test [2]: HepG2 cytotoxicity, primary screen, cytotoxicity control for P. falciparum antimalarial project, cell-based, ATP luminescence (AID 2303;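 active = inhibition above 50%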;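 note: 0% = DMSO wells and 100% = digitonin-killed cells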). The note with it: HepG2 viability, 24-48 h, at 10 µM, active compounds read high.
The target in test [3] is L-lactate dehydrogenase (Plasmodium falciparum (isolate CDC / Honduras)) (UniProt Q27743). The experiment in a line: PfLDH activity inhibition – cell lysate, 3D7 strain, counter-screen for P. falciparum growth inhibition project (AID 2304).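 Note: 0% = vehicle and 100% = reference inhibitor.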 The settings on record: P. falciparum 3D7 crude extract, LDH APAD/NBT absorbance; at 2 µM; active compounds read high. Background: The purpose of a counterscreen is to sort out artefacts and off-target activity.

Test [4] is described as follows: inhibition of 3D7 malaria parasite growth – strain 3D7 (AID 2306).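 Note: 0% = DMSO wells and 100% = chloroquine plus artemisinin control wells.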 The note with it: P. falciparum 3D7 erythrocytic growth, LDH absorbance, 72 h; at 2 µM; active compounds read high.
In test [5] the target is Calcium-dependent protein kinase 1 (Plasmodium falciparum (isolate 3D7)) (UniProt P62344). The experiment in a line: PfCDPK1 kinase inhibitors, biochemical, TCAMS library (AID 1159585; cut-off not given, nearly all actives have IC50 up to about 0.98 µM;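 note: inhibitors leave more ATP so luminescence rises with inhibition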). The note with it: recombinant PfCDPK1, Kinase-Glo ATP depletion luminescence. Background: In Kinase-Glo more light means more ATP remaining.
Test [6] has as its target Plasmodium falciparum protein kinase 6 (PK6, PF3D7_1337100) (UniProt Q8IDW1). The experiment in a line: PfPK6 kinase inhibitors, biochemical, TCAMS library (AID 1159586). The note with it: recombinant PfPK6, Kinase-Glo ATP depletion luminescence.
For test [7], the target named is Protein kinase 7 (PK7), Plasmodium falciparum 3D7 (PF3D7_0213400) (UniProt Q7YTF7). The experiment in a line: inhibition of Plasmodium PK7 catalytic activity – biochemical, TCAMS antimalarial set, Kinase-Glo luminescence (AID 1159587). The note with it: recombinant PfPK7, Kinase-Glo ATP depletion luminescence.
Test [8] addresses Calcium-dependent protein kinase 4 (Plasmodium falciparum (isolate 3D7)) (UniProt Q8IBS5). The experiment in a line: PfCDPK4 kinase inhibitors, biochemical, TCAMS library (AID 1159588; cut-off not given, nearly all actives have IC50 up to about 0.91 µM). The note with it: recombinant PfCDPK4, Kinase-Glo ATP depletion luminescence.

The structures appear in SMILES notation. Values without a mark were called inactive. For some assays here: Entries with a potency or affinity are not part of this list. The source made the active and inactive calls. Unless noted, the rule behind the calls is not given here.

Sequence of Protein kinase 7 (PK7), Plasmodium falciparum 3D7 (PF3D7_0213400) (Q7YTF7 1-343): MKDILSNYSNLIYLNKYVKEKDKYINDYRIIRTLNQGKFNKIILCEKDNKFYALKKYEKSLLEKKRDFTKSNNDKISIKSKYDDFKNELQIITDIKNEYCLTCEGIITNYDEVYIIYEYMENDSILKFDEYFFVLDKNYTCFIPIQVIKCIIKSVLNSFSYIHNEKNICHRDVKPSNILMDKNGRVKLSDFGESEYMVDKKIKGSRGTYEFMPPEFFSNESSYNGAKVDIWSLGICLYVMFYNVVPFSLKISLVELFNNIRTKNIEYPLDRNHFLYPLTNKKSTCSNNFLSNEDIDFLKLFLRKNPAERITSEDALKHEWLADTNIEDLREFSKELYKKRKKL
Sequence of Calcium-dependent protein kinase 1 (Plasmodium falciparum (isolate 3D7)) (P62344 whole entry, looked up): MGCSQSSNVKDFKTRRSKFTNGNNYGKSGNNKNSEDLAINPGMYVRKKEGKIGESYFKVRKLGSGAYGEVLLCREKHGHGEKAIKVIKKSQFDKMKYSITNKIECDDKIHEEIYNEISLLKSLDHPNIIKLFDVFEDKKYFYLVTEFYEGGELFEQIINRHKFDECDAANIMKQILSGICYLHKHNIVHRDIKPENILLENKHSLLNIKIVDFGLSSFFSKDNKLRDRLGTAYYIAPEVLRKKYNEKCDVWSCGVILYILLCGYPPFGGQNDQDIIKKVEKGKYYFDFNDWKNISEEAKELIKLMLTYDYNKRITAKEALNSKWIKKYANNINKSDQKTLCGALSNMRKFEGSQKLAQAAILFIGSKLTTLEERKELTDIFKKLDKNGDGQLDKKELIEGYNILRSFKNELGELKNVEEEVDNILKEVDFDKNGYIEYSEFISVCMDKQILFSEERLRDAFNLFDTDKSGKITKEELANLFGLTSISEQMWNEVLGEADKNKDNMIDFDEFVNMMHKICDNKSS
Sequence of L-lactate dehydrogenase (Plasmodium falciparum (isolate CDC / Honduras)) (Q27743 whole entry, looked up): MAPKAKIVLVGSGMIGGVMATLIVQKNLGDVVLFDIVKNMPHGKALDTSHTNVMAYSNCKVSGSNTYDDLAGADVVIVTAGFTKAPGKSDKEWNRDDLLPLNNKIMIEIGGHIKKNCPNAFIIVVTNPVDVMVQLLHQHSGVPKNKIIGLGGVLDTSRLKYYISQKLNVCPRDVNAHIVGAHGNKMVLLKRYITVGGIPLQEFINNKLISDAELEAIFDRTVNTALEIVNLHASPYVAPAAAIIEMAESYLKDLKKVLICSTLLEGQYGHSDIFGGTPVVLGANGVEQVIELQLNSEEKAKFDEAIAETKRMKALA
Sequence of Plasmodium falciparum protein kinase 6 (PK6, PF3D7_1337100) (Q8IDW1 1-305): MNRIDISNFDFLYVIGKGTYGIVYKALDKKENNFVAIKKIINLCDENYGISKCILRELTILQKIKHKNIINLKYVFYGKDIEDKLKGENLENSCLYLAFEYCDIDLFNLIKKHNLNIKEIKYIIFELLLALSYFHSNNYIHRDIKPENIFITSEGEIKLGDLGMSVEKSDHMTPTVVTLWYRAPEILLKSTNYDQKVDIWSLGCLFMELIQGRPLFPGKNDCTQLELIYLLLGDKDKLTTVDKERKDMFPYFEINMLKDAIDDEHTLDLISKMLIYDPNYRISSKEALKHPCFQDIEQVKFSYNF
Sequence of Calcium-dependent protein kinase 4 (Plasmodium falciparum (isolate 3D7)) (Q8IBS5 whole entry, looked up): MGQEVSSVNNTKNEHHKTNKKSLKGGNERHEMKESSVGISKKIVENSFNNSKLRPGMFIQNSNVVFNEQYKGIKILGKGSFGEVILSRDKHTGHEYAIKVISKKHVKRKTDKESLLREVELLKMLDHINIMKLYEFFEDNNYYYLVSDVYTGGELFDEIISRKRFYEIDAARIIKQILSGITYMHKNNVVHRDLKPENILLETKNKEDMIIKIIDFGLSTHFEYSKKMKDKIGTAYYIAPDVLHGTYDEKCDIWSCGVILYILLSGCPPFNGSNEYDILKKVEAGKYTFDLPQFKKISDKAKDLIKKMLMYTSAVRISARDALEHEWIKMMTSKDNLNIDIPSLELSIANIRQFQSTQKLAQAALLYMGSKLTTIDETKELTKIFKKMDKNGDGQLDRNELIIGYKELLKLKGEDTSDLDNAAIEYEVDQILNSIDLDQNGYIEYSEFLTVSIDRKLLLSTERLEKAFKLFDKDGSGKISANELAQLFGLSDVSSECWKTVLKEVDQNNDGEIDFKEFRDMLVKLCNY

In general, inhibition refers to the relative decrease from the control value, in per cent. Regarding `N=C1c2ccccc2CN1CC(=O)c1ccc(Cl)c(Cl)c1`, the growth inhibition is 16% in test [1] and 98% (active) in test [4]. The values for the inhibition in test [2] and in test [3] were 1% and 0%, respectively. For the same compound, the result in test [5], in test [6], in test [7] and in test [8] was inactive.

`Cc1cc(NCCc2cccc(F)c2)nc(/N=C(\N)Nc2cccc(C(F)(F)F)c2)n1`: the values for the growth inhibition in test [1] and in test [4] were 99% (active) and 102% (active), respectively. Also, the values for the inhibition in test [2] and in test [3] were 42% and -1%, respectively. Moreover, the result in test [5], in test [6], in test [7] and in test [8] was inactive.

Consider `COc1ccc(NC(=O)c2cc(NC(=O)C3(N)CC3)c(=O)n(Cc3ccc(C(N)=O)cc3)c2)cc1`, for which the growth inhibition in test [1] was 72% (active); in test [4] it was 95% (active). Also, the inhibition in test [2] was 21%; in test [3], 3%. The result in test [5], in test [6], in test [7] and in test [8] was inactive.

Take `COc1cc(NC(=O)c2ccc3oc4ccccc4c3c2)ccc1OCCN1CCCCC1`: the growth inhibition in test [1] was 11%; in test [4], 89% (active). In addition, the inhibition in test [2] was 12%; in test [3] it was -4%. Moreover, the result in test [5], in test [6], in test [7] and in test [8] was inactive.

Turning to `O=C(/C=C/c1ccc(Cl)c(Cl)c1)NCCCCCN1CCCC(C(=O)Nc2ccc(F)c(Cl)c2)C1` (configuration not stated), the growth inhibition in test [1] was 2%; in test [4] it was 99% (active). The inhibition is 28% in test [2] and 1% in test [3]. The result in test [5], in test [6], in test [7] and in test [8] was inactive.

With `c1ccc(COc2ccnc(NCCCOc3cccc(CN4CCCCC4)c3)c2)cc1`, the growth inhibition in test [1] is 51% (active); in test [4] it was 101% (active). The inhibition was 22% in test [2] and -2% in test [3]. Besides, the outcome in test [5], in test [6], in test [7] and in test [8] was inactive.

As for `CCCCCC(C)N=C(Nc1ccc(C#N)cc1O)Nc1cccc(Cl)c1Cl` (configuration not stated), the values for the growth inhibition in test [1] and in test [4] were 98% (active) and 100% (active), respectively. For the same compound, the inhibition in test [2] was 28%; in test [3], -5%. Also, the outcome in test [5], in test [6], in test [7] and in test [8] was inactive.

For `NC(N)=Nc1nc(-c2ccc(N=C(N)N3CCC[C@H]3CN3CCCC3)cc2)cs1`, the growth inhibition in test [1] is 66% (active); in test [4] it was 82% (active). The inhibition in test [2] was 6%; in test [3], 1%. Besides, the outcome in test [5], in test [6], in test [7] and in test [8] was inactive.

With `CC(=O)Oc1c(C2CCN(CCCCNC(=O)c3ccc(-c4ccc(C#N)cc4)cc3)CC2)ccc2c1CCCC2`, the values for the growth inhibition in test [1] and in test [4] were 52% (active) and 88% (active), respectively. The inhibition in test [2] is 21%; in test [3], 3%. In addition, the outcome in test [5], in test [6], in test [7] and in test [8] was inactive.

For the compound `Cc1cccc(CCCNC(=O)CN(c2cccc(C(F)(F)F)c2)S(=O)(=O)c2ccc(C(F)(F)F)cc2)c1`, the growth inhibition in test [1] is 94% (active); in test [4] it was 96% (active). For the same compound, the inhibition in test [2] is 9%; in test [3], 5%. Also, the outcome in test [5], in test [6], in test [7] and in test [8] was inactive.

With `Cn1nccc1C(=O)NCCNCc1ccc(-c2ccc(-c3nc4ccccc4[nH]3)s2)cc1`, the growth inhibition is 97% (active) in test [1] and 101% (active) in test [4]. In addition, the values for the inhibition in test [2] and in test [3] were 23% and -9%, respectively. For the same compound, the result in test [5], in test [6], in test [7] and in test [8] was inactive.

As for `CCOC(=O)c1ccc(Nc2cc(Nc3ccc(C(=O)OCC)cc3)nc(C)n2)cc1`, the growth inhibition in test [1] is 33%; in test [4] it was 99% (active). Moreover, the inhibition in test [2] and in test [3] was 4% in each case. Also, the result in test [5], in test [6], in test [7] and in test [8] was inactive.

`Cn1cnc(-c2ccc3c(c2)CCN(CCC2CCC(NC(=O)/C=C/c4ccc(F)cc4)CC2)CC3)c1` (configuration not stated): the growth inhibition in test [1] is 18%; in test [4] it was 90% (active). Further, the figures for the inhibition in test [2] and in test [3] were 26% and 4%, respectively. For the same compound, the outcome in test [5], in test [6], in test [7] and in test [8] was inactive.

Take `COc1ccc(S(=O)(=O)Nc2ccc(C(=O)NCc3ccc(C(F)(F)F)cc3)cc2)cc1N1CCN(CC2CC2)CC1`: the growth inhibition is 1% in test [1] and 95% (active) in test [4]. Also, the inhibition in test [2] is 34%; in test [3], 2%. The outcome in test [5], in test [6], in test [7] and in test [8] was inactive.

Take `CN1CCC(C(=O)Nc2cccc(-c3ccc(-c4nc5ccccc5[nH]4)cc3)c2)CC1`: the figures for the growth inhibition in test [1] and in test [4] were 15% and 82% (active), respectively. Besides, the inhibition in test [2] is 7%; in test [3] it was 5%. Moreover, the result in test [5], in test [6], in test [7] and in test [8] was inactive.

Regarding `COc1ccc2ncc(Cl)c(CCN3CCC(NCc4ccc5c(n4)NC(=O)CS5)CC3)c2c1`, the figures for the growth inhibition in test [1] and in test [4] were 34% and 100% (active), respectively. In addition, the inhibition in test [2] was 26%; in test [3], -2%. In addition, the outcome in test [5], in test [6], in test [7] and in test [8] was inactive.

On to `CCCCCCCc1c(C)[nH]c2ccccc2c1=O`, for which the growth inhibition is 96% (active) in test [1] and 98% (active) in test [4]. Besides, the inhibition is -14% in test [2] and -7% in test [3]. In addition, the outcome in test [5], in test [6], in test [7] and in test [8] was inactive.

As for `Oc1ccccc1CN1CCN(C(c2ccccc2)c2ccccc2)CC1`, the growth inhibition is 90% (active) in test [1] and 98% (active) in test [4]. In addition, the results for the inhibition in test [2] and in test [3] were -4% and -1%, respectively. Also, the result in test [5], in test [6], in test [7] and in test [8] was inactive.

Consider `Cc1c(C(=O)[C@@H]2C[C@H]2CN2CCC(N3CCCC3)CC2)sc2ccccc12`, for which the values for the growth inhibition in test [1] and in test [4] were 9% and 94% (active), respectively. The inhibition was 16% in test [2] and 0% in test [3]. Moreover, the result in test [5], in test [6], in test [7] and in test [8] was inactive.
